Results published in PubChem BioAssay AID489042 (NMMLSC, 2010).
Values without a mark were called inactive. No stated cut-off is given here; in the data, active means inhibition score above about 11; inactive means the rest.

Assay: S. cerevisiae short- and long-term growth effects – BY4741, OD595, 24 h, dose response (AID 489042)
Conditions: flow cytometer event count, 7 d (AID 449753), hits give high values

Row | Compound | inhibition score
1 | CC(C)OC(=O)c1ccc2nc3ccccc3nc2c1 | 0
2 | O=C(O)c1cnc2ccccc2n1 | 0
3 | N#CCc1nn(-c2ccccc2)c2ncnc(N)c12 | 0
4 | COc1ccc2nc3ccccc3nc2c1NC(=O)c1ccccc1Cl | 0
5 | O=C(OCc1c(F)cccc1Cl)c1cnc2ccccc2n1 | 0
6 | O=C(c1cccc2nc3ccccc3nc12)N1CCOCC1 | 0
7 | COc1ccc2nc3ccccc3[n+]([O-])c2c1 | 0
8 | CC(C)(C)n1nc(-c2ccc(Cl)cc2)c2c(N)ncnc21 | 0
9 | C#CCSc1nnc(-c2ccc([N+](=O)[O-])cc2)o1 | 0
10 | Cc1ccc(-c2nn(C(C)(C)C)c3ncnc(N)c23)cc1 | 0
11 | COc1ccc2nc3ccccc3nc2c1N | 0
12 | CCn1c2ccccc2c2n[nH]c(=S)nc21 | 0
13 | CC(C)(C)n1nc(-c2ccc(F)cc2)c2c(N)ncnc21 | 0
14 | Cc1cc(C)cc(NC(=O)CN2CCN(c3ccccn3)CC2)c1 | 0
15 | Cc1cc(C)c2[nH]c3nc(SCC(=O)O)nnc3c2c1 | 0
16 | COC(=O)c1cccc2nc3c(C(C)O)cccc3nc12 (centres undefined) | 0
17 | O=C(Nc1ccc2nc3ccccc3nc2c1)c1ccc(Br)cc1 | 0
18 | CCc1nc(NC(C)(C)C)c2cnn(-c3ccccc3)c2n1 | 0
19 | CC(C)(C)Nc1ncnc2c1cnn2-c1ccccc1 | 0
20 | O=C(/C=C/c1ccccc1)NC(=S)NNC(=O)Cc1cccs1 | 0
21 | CCN(CC)C(=O)c1cccc2nc3ccccc3nc12 | 0
22 | CCC(=Nc1ccccc1O)C1=C(O)CC(c2ccccc2)CC1=O (centres undefined) | 0
23 | CSc1nnc(-c2ccc([N+](=O)[O-])cc2)o1 | 0
24 | CC(C)CSc1nnc2c3ccccc3n(C)c2n1 | 0
25 | COc1ccc2c(c1)c1nnc(SC)nc1n2C | 0
26 | O=C1c2c(O)ccc(O)c2C(=O)c2c(NCCNCCO)ccc(NCCNCCO)c21 | 0
27 | CN(C)CCNc1ncnc2c1cnn2-c1ccc(Cl)cc1 | 0
28 | CCN(CC)c1ccc2nc3ccc(N)cc3[n+](-c3ccccc3)c2c1 | 0
29 | O=C(Nc1cccc(Cl)c1)Nc1ccc2nccnc2c1 | 0
